Results: the supplement of paper PMC7724964

Molecular target: T1, FKBP3 109-224 FKBP_C (domain begin residue: 109, domain end residue: 224), Q00688
T1 chain: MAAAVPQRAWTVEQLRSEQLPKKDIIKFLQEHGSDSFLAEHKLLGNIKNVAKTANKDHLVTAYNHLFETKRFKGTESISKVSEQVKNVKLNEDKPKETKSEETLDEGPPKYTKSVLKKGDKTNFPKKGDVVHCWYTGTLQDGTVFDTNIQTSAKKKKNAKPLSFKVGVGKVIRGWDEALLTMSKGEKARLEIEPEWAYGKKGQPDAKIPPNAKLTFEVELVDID
Assay: phage ELISA signal ratio (GST-PRM binding over GST background); higher = stronger binding of peptide-phage to the PRM
In short: (§1)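 Human peptide recognition domains were expressed in 96-well plates as fusions to the C-terminus of glutathione S-transferase (GST) and selected against an M13 phage library displaying randomized hexadecapeptides, cysteine-free and glycine-flanked, on the gene-8 major coat protein. Five selection rounds were run, and approximately 48 individual clones from rounds 4 and 5 were tested by phage ELISA. Each value is the ELISA signal on the GST-domain fusion divided by the signal on GST alone. Positive clones were sequenced.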
In the case of WGAGVFLVADPQMEVV, the “phage ELISA signal ratio” value is reported as 5.
KGVFLPEIEWKQGYDQ was tested, and the “phage ELISA signal ratio” value was 11.9.
VGVYSLQDEPQKRVVV was tested, and the “phage ELISA signal ratio” value was 6.15.

Molecular target: T2, DYNLL2 1-89 Dynein_light (domain begin residue: 1, domain end residue: 89), Q96FJ2
T2 chain: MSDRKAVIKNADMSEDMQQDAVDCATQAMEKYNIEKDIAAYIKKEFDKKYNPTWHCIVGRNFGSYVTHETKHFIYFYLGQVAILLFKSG
Assay: as above
In short: as §1
AMVQTEDDWEMMWEQL was tested, and the “phage ELISA signal ratio” value was 17.6.
In the case of TMTPWDWPIYQGESEH, the “phage ELISA signal ratio” value is reported as 25.7.
MEMGTQTYKWQEWAFV was tested, and the “phage ELISA signal ratio” value was 31.3.
In the case of WTQTMNNITPWIEGIA, the “phage ELISA signal ratio” value is reported as 26.2.
TQFGETWVNWIPLTIT was tested, and the “phage ELISA signal ratio” value was 25.9.
In the case of TQTDVISWQEFIFMRP, the “phage ELISA signal ratio” value is reported as 36.2.
For TMTDATLFEVPSYWIT, the “phage ELISA signal ratio” value was 31.9.
In the case of QQTDDWHVAETGIWLA, the “phage ELISA signal ratio” value is reported as 13.9.
For VQTEAWWPLQTPAWMV, the “phage ELISA signal ratio” value was 19.7.
In the case of TEMYEWMADATTNTMW, the “phage ELISA signal ratio” value is reported as 28.

What follows are binders tested against EIF2S1 9-93 S1 (domain begin residue: 9, domain end residue: 93), P05198 in the same assay as above.
Chain of EIF2S1 9-93 S1 (domain begin residue: 9, domain end residue: 93), P05198 (P05198 whole entry): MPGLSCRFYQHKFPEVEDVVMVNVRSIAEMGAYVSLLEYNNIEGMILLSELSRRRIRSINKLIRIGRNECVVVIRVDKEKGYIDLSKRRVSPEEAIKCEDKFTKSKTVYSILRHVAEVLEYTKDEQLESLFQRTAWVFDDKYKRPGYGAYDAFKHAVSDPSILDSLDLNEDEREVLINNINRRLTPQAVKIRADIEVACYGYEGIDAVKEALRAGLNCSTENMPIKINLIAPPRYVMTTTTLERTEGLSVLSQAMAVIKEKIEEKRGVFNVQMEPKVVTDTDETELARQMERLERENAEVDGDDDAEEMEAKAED
In short: as §1
SSGSSTRPMRVTRAPT was tested, and the “phage ELISA signal ratio” value was 4.01.
For VWVAWSWMHSVQMEAD, the “phage ELISA signal ratio” value was 12.3.

The binders below were run against EIF4E 2-217 IF4E (domain begin residue: 2, domain end residue: 217), P06730 in the same assay as above.
Chain of EIF4E 2-217 IF4E (domain begin residue: 2, domain end residue: 217), P06730 (P06730 whole entry): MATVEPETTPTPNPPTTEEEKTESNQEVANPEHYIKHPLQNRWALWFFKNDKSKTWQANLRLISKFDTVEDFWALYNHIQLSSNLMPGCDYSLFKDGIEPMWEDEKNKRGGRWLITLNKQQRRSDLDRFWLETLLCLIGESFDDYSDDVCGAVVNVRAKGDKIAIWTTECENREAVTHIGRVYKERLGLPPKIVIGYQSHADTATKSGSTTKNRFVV
In short: as §1
PWSWFTYREQLETENV was tested, and the “phage ELISA signal ratio” value was 20.1.

Molecular target: T3, ESRRG 219-458 Hormone_recep (domain begin residue: 219, domain end residue: 458), P62508
T3 chain: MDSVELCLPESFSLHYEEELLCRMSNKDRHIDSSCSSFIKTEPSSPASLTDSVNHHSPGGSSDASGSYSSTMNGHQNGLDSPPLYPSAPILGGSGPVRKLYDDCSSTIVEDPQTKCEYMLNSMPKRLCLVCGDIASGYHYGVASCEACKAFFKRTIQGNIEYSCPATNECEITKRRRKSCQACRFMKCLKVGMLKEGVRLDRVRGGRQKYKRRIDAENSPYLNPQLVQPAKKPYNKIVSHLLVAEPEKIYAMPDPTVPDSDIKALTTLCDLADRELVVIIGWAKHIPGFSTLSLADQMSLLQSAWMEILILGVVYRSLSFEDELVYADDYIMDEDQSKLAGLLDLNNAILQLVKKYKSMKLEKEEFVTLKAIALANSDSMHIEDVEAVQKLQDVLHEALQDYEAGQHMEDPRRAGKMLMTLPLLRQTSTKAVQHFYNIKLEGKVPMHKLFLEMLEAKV
Assay: as above
In short: as §1
SFPFLKMYLDPEPDDV was tested, and the “phage ELISA signal ratio” value was 11.2.
In the case of QYVEEGSWYMLHMYLT, the “phage ELISA signal ratio” value is reported as 17.4.
For TNPPAEHMSRLHWELT, the “phage ELISA signal ratio” value was 18.2.

Each binder was assayed against PCMT1 1-227 PCMT (domain begin residue: 1, domain end residue: 227), P22061 in the same assay as above.
Chain of PCMT1 1-227 PCMT (domain begin residue: 1, domain end residue: 227), P22061 (P22061 whole entry): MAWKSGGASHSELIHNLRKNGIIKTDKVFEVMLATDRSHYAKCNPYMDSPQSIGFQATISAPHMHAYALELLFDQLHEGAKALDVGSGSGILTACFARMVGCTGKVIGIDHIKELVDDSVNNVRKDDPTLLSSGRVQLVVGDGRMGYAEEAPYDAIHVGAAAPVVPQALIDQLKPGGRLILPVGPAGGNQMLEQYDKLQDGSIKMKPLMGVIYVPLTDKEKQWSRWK
In short: as §1
SFPFLKMYLDPEPDDV was tested, and the “phage ELISA signal ratio” value was 11.2.
TNPPAEHMSRLHWELT was tested, and the “phage ELISA signal ratio” value was 18.2.

Molecular target: T4, ESR2 263-500 Hormone_recep (domain begin residue: 263, domain end residue: 500), Q92731
T4 chain: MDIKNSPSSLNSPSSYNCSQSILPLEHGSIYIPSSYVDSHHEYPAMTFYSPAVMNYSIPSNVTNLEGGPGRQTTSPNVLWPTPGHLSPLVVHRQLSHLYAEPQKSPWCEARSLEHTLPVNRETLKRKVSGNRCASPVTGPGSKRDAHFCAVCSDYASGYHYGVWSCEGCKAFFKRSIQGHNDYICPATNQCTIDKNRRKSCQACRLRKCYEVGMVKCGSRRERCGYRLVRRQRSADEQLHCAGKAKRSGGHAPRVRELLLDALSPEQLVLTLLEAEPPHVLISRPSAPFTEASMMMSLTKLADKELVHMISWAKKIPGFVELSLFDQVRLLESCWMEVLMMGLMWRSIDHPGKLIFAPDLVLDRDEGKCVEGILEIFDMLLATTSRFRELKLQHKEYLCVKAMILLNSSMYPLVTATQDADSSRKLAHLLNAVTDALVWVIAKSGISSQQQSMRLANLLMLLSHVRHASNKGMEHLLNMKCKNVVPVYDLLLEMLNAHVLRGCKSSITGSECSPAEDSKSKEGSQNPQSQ
Assay: as above
In short: as §1
For GVDVWLWDKQWNMWMP, the “phage ELISA signal ratio” value was 25.9.
With EERTWSFEEWLWMPAM the “phage ELISA signal ratio” value was 26.6.

What follows are binders tested against PABPC1 96-174 RRM_1 (domain begin residue: 96, domain end residue: 174) in the same assay as above.
In short: as §1
For VWVAWSWMHSVQMEAD, the “phage ELISA signal ratio” value was 12.3.

Molecular target: T5, EEF1A2 240-332 GTP_EFTU_D2 (domain begin residue: 240, domain end residue: 332), Q05639
T5 chain: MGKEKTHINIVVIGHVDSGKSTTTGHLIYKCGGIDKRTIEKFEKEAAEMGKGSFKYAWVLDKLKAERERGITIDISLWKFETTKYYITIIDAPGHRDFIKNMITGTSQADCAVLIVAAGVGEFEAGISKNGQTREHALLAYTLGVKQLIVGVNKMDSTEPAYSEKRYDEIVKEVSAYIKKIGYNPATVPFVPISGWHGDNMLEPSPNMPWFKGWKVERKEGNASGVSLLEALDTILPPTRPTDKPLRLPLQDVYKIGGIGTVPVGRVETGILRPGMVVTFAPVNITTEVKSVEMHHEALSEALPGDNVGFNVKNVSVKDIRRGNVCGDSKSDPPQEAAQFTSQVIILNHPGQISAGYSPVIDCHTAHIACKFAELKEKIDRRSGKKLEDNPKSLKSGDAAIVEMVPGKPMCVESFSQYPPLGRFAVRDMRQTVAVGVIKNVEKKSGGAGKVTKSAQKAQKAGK
Assay: as above
In short: as §1
In the case of SDHTHWQLIQWDGWML, the “phage ELISA signal ratio” value is reported as 11.6.

Molecular target: T6, ENAH 9-116 WH1 (domain begin residue: 9, domain end residue: 116), Q8N8S7
T6 chain: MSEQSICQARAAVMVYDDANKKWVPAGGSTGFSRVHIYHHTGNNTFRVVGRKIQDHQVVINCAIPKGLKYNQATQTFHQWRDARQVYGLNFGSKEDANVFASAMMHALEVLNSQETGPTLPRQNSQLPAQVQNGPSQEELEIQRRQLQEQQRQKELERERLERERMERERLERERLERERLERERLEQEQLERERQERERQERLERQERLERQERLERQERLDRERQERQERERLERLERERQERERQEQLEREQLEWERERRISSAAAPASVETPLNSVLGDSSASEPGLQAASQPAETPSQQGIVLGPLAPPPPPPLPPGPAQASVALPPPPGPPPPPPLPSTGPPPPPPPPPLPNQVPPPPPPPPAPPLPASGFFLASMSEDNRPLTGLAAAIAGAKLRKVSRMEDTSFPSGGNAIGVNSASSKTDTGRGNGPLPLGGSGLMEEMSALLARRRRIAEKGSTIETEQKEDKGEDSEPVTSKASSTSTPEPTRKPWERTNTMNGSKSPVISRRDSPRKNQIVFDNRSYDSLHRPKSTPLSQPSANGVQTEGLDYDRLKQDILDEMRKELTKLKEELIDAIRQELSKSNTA
Assay: as above
In short: as §1
For WEGNQWEWPPAYMELM, the “phage ELISA signal ratio” value was 7.2.

What follows are binders tested against EGFR 334-495 Recep_L_domain (domain begin residue: 334, domain end residue: 495), P00533 in the same assay as above.
In short: as §1
With EFFIPKEFYWDRVQDV the “phage ELISA signal ratio” value was 26.6.

Molecular target: T7, EVL 1-130 WH1 (domain begin residue: 1, domain end residue: 130), Q9UI08
T7 chain: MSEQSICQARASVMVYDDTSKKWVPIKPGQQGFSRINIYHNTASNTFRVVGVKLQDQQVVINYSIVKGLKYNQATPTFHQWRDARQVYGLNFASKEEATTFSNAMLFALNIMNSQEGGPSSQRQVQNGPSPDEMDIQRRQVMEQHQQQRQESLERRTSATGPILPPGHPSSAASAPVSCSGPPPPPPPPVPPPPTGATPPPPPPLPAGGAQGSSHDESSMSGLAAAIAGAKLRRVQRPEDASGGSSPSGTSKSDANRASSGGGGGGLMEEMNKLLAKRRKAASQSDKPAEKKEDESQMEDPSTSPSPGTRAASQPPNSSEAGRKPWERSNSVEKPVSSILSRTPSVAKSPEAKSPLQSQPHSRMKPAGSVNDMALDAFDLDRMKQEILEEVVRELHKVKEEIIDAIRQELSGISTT
Assay: as above
In short: as §1
With GIGFEWVHDGWWPMWT the “phage ELISA signal ratio” value was 13.8.

Molecular target: T8, ESRRA 179-423 Hormone_recep (domain begin residue: 179, domain end residue: 423), P11474
T8 chain: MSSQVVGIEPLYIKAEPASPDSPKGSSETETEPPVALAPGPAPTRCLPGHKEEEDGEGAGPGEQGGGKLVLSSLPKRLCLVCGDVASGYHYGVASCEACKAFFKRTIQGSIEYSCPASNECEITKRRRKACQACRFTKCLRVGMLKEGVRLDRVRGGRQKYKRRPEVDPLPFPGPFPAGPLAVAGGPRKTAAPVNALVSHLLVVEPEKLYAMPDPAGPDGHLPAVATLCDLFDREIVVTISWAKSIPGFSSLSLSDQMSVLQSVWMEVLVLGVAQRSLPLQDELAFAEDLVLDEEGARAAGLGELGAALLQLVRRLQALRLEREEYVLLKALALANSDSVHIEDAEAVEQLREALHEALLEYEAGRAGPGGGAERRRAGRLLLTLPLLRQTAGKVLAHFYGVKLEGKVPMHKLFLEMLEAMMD
Assay: as above
In short: as §1
In the case of EFNQWFADHWQQWHYE, the “phage ELISA signal ratio” value is reported as 3.76.

Molecular target: T9, SPRED1 13-131 WH1 (domain begin residue: 13, domain end residue: 131), Q7Z699
T9 chain: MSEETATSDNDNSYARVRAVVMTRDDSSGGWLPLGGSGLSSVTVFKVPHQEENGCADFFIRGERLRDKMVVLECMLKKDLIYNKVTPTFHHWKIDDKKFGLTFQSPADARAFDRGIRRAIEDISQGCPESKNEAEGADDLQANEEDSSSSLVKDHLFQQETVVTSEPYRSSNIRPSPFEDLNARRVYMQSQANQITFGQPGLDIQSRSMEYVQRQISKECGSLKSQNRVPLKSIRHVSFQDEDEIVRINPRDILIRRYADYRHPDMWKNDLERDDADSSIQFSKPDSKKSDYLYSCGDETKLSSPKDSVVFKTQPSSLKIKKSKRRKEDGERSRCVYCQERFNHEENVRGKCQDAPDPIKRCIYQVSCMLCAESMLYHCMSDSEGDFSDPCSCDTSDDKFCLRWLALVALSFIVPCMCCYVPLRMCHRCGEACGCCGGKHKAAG
Assay: as above
In short: as §1
EFNQWFADHWQQWHYE was tested, and the “phage ELISA signal ratio” value was 5.28.
